Test results: PubChem BioAssay AID624330 (Southern Research Specialized Biocontainment Screening …, 2012)
The campaign covered roughly 340,000 compounds. About 2,100 (0.62%) were called active.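 Rule for the calls: active = first-screen hits whose inhibition reached a set limit at any dose in the follow-up dose series; inconclusive = inhibition above the set first-screen limit but never retested; inactive = the rest.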 These entries were drawn from the full list. Results with a measured potency or affinity are listed apart.

Target: Rac GTPase-activating protein 1 (Homo sapiens) (UniProt Q9H0H5)
Experiment: MgcRacGAP GTPase-activating activity inhibitors, confirmation, biochemical, ADP Hunter fluorescence, primary and confirmatory (AID 624330);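 note: fluorescence reports GDP produced by GAP-driven GTP hydrolysis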
Conditions: MgcRacGAP-stimulated Rac1 GTP hydrolysis, at 30 µM, active compounds read high, GST-tagged Rac1 F28L mutant substrate

Chain of Rac GTPase-activating protein 1 (Homo sapiens) (Q9H0H5 whole entry, looked up): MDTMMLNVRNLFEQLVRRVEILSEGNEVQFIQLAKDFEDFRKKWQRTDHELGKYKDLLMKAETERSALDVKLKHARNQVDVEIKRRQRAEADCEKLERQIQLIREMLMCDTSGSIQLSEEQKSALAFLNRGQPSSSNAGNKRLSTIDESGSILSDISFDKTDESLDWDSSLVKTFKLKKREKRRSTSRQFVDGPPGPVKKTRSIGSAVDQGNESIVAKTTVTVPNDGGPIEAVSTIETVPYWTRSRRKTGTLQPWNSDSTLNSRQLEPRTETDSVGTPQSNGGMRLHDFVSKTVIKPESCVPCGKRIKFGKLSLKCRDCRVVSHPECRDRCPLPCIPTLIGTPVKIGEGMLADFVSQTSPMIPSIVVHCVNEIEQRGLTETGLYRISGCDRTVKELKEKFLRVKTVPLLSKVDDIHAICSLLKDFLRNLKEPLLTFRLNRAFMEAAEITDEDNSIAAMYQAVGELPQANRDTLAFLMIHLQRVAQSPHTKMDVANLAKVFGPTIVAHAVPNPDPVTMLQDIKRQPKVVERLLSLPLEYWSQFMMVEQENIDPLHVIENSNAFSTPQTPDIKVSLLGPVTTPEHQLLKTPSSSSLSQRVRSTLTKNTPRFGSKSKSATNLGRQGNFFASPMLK

inhibition, inactive:
CC1(c2nnc(-c3cccc(Cl)c3)o2)CC(c2ccccc2)=NO1 (stereo unspecified) 6.54%, CCN(CC)CCCNC(=O)C1CCCN(c2nnc(N3CCCC3=O)s2)C1 (stereo unspecified) 8.15%, Cc1ccccc1C(=O)N1CCC(C(=O)Nc2ccccn2)CC1 3.54%, CC1CCCC(C)N1CC(O)COC1CCC(C(C)(C)C)CC1 (stereo unspecified) 8.37%, CC(C)(C)c1cccc(OCCCSc2ncccn2)c1 4.61%, O=C(N/C(=C/c1ccc(Br)cc1)C(=O)N1CCCCC1)c1ccccc1F 8.71%, C=CCNCCCCOc1c(Cl)cc(C)cc1Br 29.7%, Cc1cc(C)c(C)c(OCCOCCNCc2ccccc2)c1 17.1%, Cc1cc(C)c(OCCCNCc2ccccc2)c(Br)c1 26.8%, Cc1cc(Cl)c(OCCCNCc2ccccc2)c(Br)c1 30.3%, COCCNCCCCOc1c(Cl)cc(C)cc1Br 27.8%, Cc1ccc(OCCNCc2ccccc2)c(C)c1 20.6%, Cc1cc(C(=O)CSc2ccc3c(c2)OCCO3)c(C)n1C1CC1 6.62%, COc1ccc(C(=O)/C=C/c2ccccc2OC)c(OC(=O)c2ccc([N+](=O)[O-])cc2)c1 8.99%, COc1cccc(C2C(C(=O)c3cccs3)=C(O)C(=O)N2CCN2CCOCC2)c1 (stereo unspecified) -8.26%, O=C(NCc1ccccc1Cl)C1CCC(=O)N1Cc1ccc(F)cc1 (stereo unspecified) 11.4%, CN(CCOc1ccccc1)C(=S)Nc1ccc(OC(F)F)cc1 5.1%, O=C(c1ccc(Cl)cc1)N1CCN(C(=O)C2CCCCC2)CC1 7.43%, O=C1N/C(=C\c2ccccc2)C(O)=C1C=NCc1ccccc1 3.17%, O=C1N/C(=C/c2ccc(Br)cc2)C(O)=C1C=NCc1ccccc1 3.27%, COc1cc(NC(=O)CN2CCC(C(N)=O)(N3CCCCC3)CC2)c(OC)cc1Cl 0.16%, Cc1onc(-c2ccccc2)c1C(=O)N/N=C/c1cccc(O)c1 8.34%, COc1cc(/C=N/NC(=O)c2c(-c3ccccc3)noc2C)cc(OC)c1OC 7.95%, CCOc1ccc(/C=N/NC(=O)c2c(-c3ccccc3)noc2C)cc1 10.9%, CCCOc1ccc(/C=N/NC(=O)c2c(-c3ccccc3)noc2C)cc1OC 7.42%, CCOC(=O)c1c(C)n(C)c2cc(Br)c(C)cc12 -1.61%, CCc1nnc(NS(=O)(=O)c2ccc(N=Cc3c(C)[nH]n(-c4cccc(Cl)c4)c3=O)cc2)s1 9.47%, Cc1nn(C)cc1CNC(=O)c1ccccc1Br -6.9%, CC(Oc1ccc2ccc(=O)oc2c1)C(=O)c1ccccc1 (stereo unspecified) 8.03%, CN(C)CCNC(=O)c1c(NC(=O)c2ccccc2)sc2c1CCCC2 11.8%, NCCNC(=O)c1c(NC(=O)c2ccccc2)sc2c1CCCC2 10.3%, CCCC(=O)Nc1cc(C)c(NC(=O)c2ccncc2)cn1 1.4%, CCOc1ccccc1NC(=O)COC(=O)C1CCC1 6.3%, O=C(O)Cn1cc(/C=C2/NC(=O)N(c3ccc(Cl)cc3)C2=O)c2ccccc21 8.99%, O=C1CCCC(=O)C1=Cc1c[nH]c2ccccc12 8.99%, O=C1OC2(CCCC2)OC(=O)C1=Cc1c[nH]c2ccccc12 10.5%, O=C(O)Cn1cc(/C=C2\SC(=O)N(c3ccccc3)C2=O)c2ccccc21 0.86%, Clc1ccc(-c2csc(Nc3ccccc3)[n+]2Cc2ccco2)c(Cl)c1 4.62%, COC(=O)c1c(C(=O)OC)c2ccccn2c1C(=O)c1ccc([N+](=O)[O-])cc1 -6.01%, Nc1nc2ccc(Br)cc2s1 1.67%, Cc1nc2ccc(N)cc2s1 5.78%, Nc1ccc2sc(N)nc2c1 19.6%, Nc1ccc(-c2nc3cc(N)ccc3s2)cc1 7.4%, Nc1ccc2nc(-c3ccccc3)sc2c1 4.03%, Nc1cccc(-c2nc3ccc(N)cc3s2)c1 10.5%, COc1cccc(NC(=O)CN(C)C(=O)/C=C/c2ccc3ccccc3n2)c1 0.53%, COc1ccc(-c2nc(N3CCOCC3)nc3n[nH]c(N)c23)cc1 -3.94%, COc1ccc(CCN(C)C2CCCN(S(=O)(=O)c3ccccc3)C2)cc1OC (stereo unspecified) 10.3%, O=C(CSc1ncn[nH]1)Nc1ccc(Cl)c(Cl)c1 12.3%, O=C(O)/C=C/C(=O)Nc1ccc(OCc2ccccc2)cc1 11.5%, CCOc1[nH]n(-c2ccc(Cl)cc2)c(=O)c1C=NCc1cccnc1 7.22%, O=C1OCC/C1=C\c1ccccc1 5.73%, CC1CCCC(=C\c2ccccc2)/C1=N/O (stereo unspecified) 9.75%, CC1CCC/C(=C\Nc2ccc(C(=O)O)cc2)C1=O (stereo unspecified) -1.76%, O=C1OCCC1=Cc1ccccc1 -4.26%, O=C(NC1CCS(=O)(=O)C1)c1cnccn1 (stereo unspecified) 6.19%, O=C(c1scc2c1CCCC2)N1CCOCC1 5.17%, O=C(Nn1c(-c2ccc(Br)cc2)nc2ccccc2c1=O)c1cccnc1 2.47%, CCCN(CCC)CC(O)CN1C(=O)NC(C)(C)C1=O (stereo unspecified) -0.64%, COc1ccc(C(=O)CSc2nnc(-c3cccnc3)n2Cc2ccco2)cc1 9.77%, CCCCn1c(N)nc2ccccc21 1.51%, CCCCC(=O)NCc1ccc2c(c1)cc(C)n2C 7.65%, Cc1ccc(N2CC(C(=O)NC(C)CCc3ccccc3)CC2=O)cc1 (stereo unspecified) 1.14%, Cc1cc(OCn2ccc(C(=O)O)n2)ccc1Cl 15.5%, O=C(O)c1ccccc1C(=O)N1CCN(Cc2ccc3c(c2)OCO3)CC1 6.42%, CCNC(=S)N1CCN(Cc2ccc3c(c2)OCO3)CC1 3.54%, CCCNC(=S)N1CCN(Cc2ccc3c(c2)OCO3)CC1 23.5%, O=C(c1cccc2ccccc12)N1CCN(Cc2ccccc2F)CC1 30.9%, O=C(c1ccccc1)c1ccccc1C(=O)N1CCN(Cc2ccccc2F)CC1 15.4%, O=C(c1ccccc1Cl)N1CCN(Cc2ccc3c(c2)OCO3)CC1 1.05%, O=C(/C=C/c1cccc(F)c1)N1CCN(c2ccccn2)CC1 6.78%, CCOc1ccc(OCCC(=O)Nc2ccc(N3CCOCC3)cc2N2CCOCC2)cc1 4.37%, COC(=O)c1ccsc1NC(=O)CN1CCN(c2ncccn2)CC1 -6.48%, O=C(CSc1nc2ncc(Cl)cc2[nH]1)N1CCC(Cc2ccccc2)CC1 5.18%, O=C(COc1ccccc1[N+](=O)[O-])Nc1cccc(Cl)c1N1CCOCC1 9.17%, COc1ccc(CNc2cc(C)ccc2C)c(OC)c1OC 14.2%, COc1cc(OC)c(OC)cc1CNc1cc(C)ccc1OC 14.2%, COc1cc(CNc2cc(C)ccc2C)cc(OC)c1OC 6.31%, COc1ccccc1CNc1cc(-c2ccccc2)ccc1OC 7.7%, COc1cccc(CNc2nn[nH]n2)c1OC 3.59%, COc1ccccc1CNc1cc(C)ccc1C -1.27%, O=C(c1nn2c(C(F)(F)F)cc(-c3ccccc3)nc2c1Cl)N1CCN2CCCC2C1 (stereo unspecified) 3.99%, CC(C)c1ccc(NC(=O)NC2CCN(CC(=O)Nc3cccc4ccccc34)CC2)cc1 13.1%, CNC(=O)C[C@H]1C(=O)N(C2CCCCC2)C[C@@H]1CSC 16.8%, Cc1ccccc1Nc1ncnc2c1cnn2C 12.2%, O=C(c1ccc(Cl)c(S(=O)(=O)N2CCOCC2)c1)N1CCCC1 3.9%, O=C(N1CCCCC1)N1CCN(S(=O)(=O)c2ccc(Cl)cc2)CC1 4.45%, CC(=O)n1c2ccccc2c2nc(NC(C)C)sc21 5.24%, C=CCNc1nc2c3ccccc3n(C(C)=O)c2s1 24.6%, COc1cc(C(=O)NCc2nnc(SCC(=O)N3CCCCC3)o2)cc(OC)c1OC 6.92%, CC1=CC(=O)C=C/C1=C(/c1ccc(O)cc1C)c1ccccc1S(=O)(=O)O 9.36%, CC1=C/C(=C(\c2ccc(O)c(C)c2)c2ccccc2S(=O)(=O)O)C=CC1=O 3.41%, Cc1cc(C(=O)CS(=O)(=O)c2ccccc2)cc(C)c1O 10.7%, CC1=C/C(=C(/c2ccc(O)c(C)c2)c2ccccc2S(=O)(=O)O)C=CC1=O 19.7%, COc1cc(OC)cc(C(C(=O)NCc2ccccc2)N(Cc2ccco2)C(=O)c2ccno2)c1 (stereo unspecified) 5.98%, CCc1cc2c(C)ccc(C)c2nc1SCC(=O)Nc1c(C)[nH]c(=O)[nH]c1=O -14.5%, CCOC(=O)/C(=N\Nc1ccccc1)P(=O)(c1ccccc1)c1ccccc1 5.15%, COc1ccc(C(CNC(=O)CSc2ccccc2C)N(C)C)cc1 (stereo unspecified) 6.46%, COC(=O)c1c(NC(=O)CSc2nnnn2-c2ccccc2)sc2c1CCC(C(C)(C)C)C2 (stereo unspecified) 5.4%, CC1CCCC=CC2CC(OC(=O)CN(C)C)CC2C(O)C=CC(=O)O1 (stereo unspecified) 3.18%, CC1CCC/C=C/C(=O)c2c(O)cc(O)cc2CC(=O)O1 (stereo unspecified) -7.81%
